# Shown are actives, neighbours in structure and some others; about 2.7% of the full set was active somewhere.
# Nrf2 block: Nrf2 pathway inhibition. A549 ARE-Fluc reporter, luciferase luminescence, 18-24 h. Potency, µM (titrated, usually from 46 µM), inactives show top-dose activity change, negative = inhibition, most hits filed as inhibitors. actives 2.1% (n = 360,000). AID 504444; note: potency is the fitted concentration of half-maximal effect; % is set by controls: 0 for no effect and ±100 for the full control effect; nearly all actives have a fitted effect of over 60% in size
#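 Nrf2 function is reported as luminescence of an ARE-controlled luciferase in A549 cells. Compounds were tested at several concentrations, and a CellTiter-Fluor read on the same wells flagged cytotoxicity.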
# A549 viability: A549 cytotoxicity, counter-screen for Nrf2 inhibitors | Potency, µM (titrated, usually from 46 µM), for the others: at the highest dose activity change, negative = cytotoxicity, usual class: inhibitors | actives 0.16% (n = 390,000) | AID 504648 | A549 ARE-Fluc cells, CellTiter-Fluor viability, 18-24 h; note: potency is the fitted concentration of half-maximal effect; % is set by controls: 0 for no effect and ±100 for the full control effect
#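 Cytotoxicity counterscreen: CellTiter-Fluor fluorescence was measured in A549 ARE_Fluc cells after 18-24 h of compound exposure in a concentration series. The subsequent BugLite luminescent read reports ARE-luciferase activity.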
# ALOX12 inh: inhibitors of human 12S-lipoxygenase ALOX12; actives 1.1% (n = 580,000); Potency, µM (titrated, usually from 108 µM), without a hit: at the highest dose activity change, negative = inhibition, actives largely listed as inhibitors; purified 12hLO, xylenol orange hydroperoxide absorbance; P18054; note: potency is the fitted concentration of half-maximal effect; % is set by controls: 0 for no effect and ±100 for the full control effect
#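 Purified human 12hLO at 150 nM in 25 mM Hepes, 0.01% Triton X-100, pH 7.0, preincubated 15 min at room temperature with compound. Reaction started with 40 uM arachidonic acid, 30 min at room temperature. Hydroperoxide measured by Fe-xylenol orange, 573/405 nm absorbance ratio.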
# LDHA block: blocks human lactate dehydrogenase A | AID 1347041 | activity change, % (values are at about 110 or 230 µM) | actives 0.15% (n = 480,000) | P00338 | purified LDHA, NADH/diaphorase-resazurin fluorescence; active compounds read low; in the data active = activity change below about -30%; inconclusive = mostly about -25% to -30%;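 note: plate controls were DMSO wells for no effect and wells without enzyme for full effect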
#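 Human LDH5 at 2 nM final in Tris HCl pH 7.4 with 0.06 mM NADH and 0.2 mM pyruvate, reacted 5 minutes at room temperature. Remaining NADH coupled via diaphorase/resazurin; resorufin fluorescence read at 0 and 20 minutes, normalized to enzyme-free and DMSO wells.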
# Nrf2 ARE act: activates Nrf2 signaling; AREc32 ARE-luciferase reporter (MCF7-derived line), luminescence, 24 h; Potency, µM (titrated, usually from 46.1 µM), for inactives: at the top dose activation, actives largely listed as activators; actives 0.31% (n = 410,000); AID 624171; note: potency is the fitted concentration of half-maximal effect; % of control where 0% means no effect; nearly all actives have a fitted effect of over 65% in size
#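 Quantitative high-throughput format: AREc32 reporter cells, 1000 per well, received compound by pin transfer and were incubated 24 hr at 37 deg C, 5% CO2, before Steady-Glo luminescence detection.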
# ERG Ets-DNA blk: inhibitors of human ERG Ets domain-DNA interaction; P11308; fluorescence polarization, His-ERG Ets domain / labelled DNA; Potency, µM (highest dose often 76.9 µM), for inactives: at the top dose FP activity, negative = inhibition, actives largely listed as inhibitors; actives 0.028% (n = 370,000); active = well fitted inhibition curve with a large enough effect in the polarisation, with a control signal flat; inconclusive = small, poorly fitted or top-dose-only effect, or effect the other way, or a change in a side signal; inactive = no such curve, though single readings can be large or run the other way; the % refers to the polarisation;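 note: polarization taken with two DNA probes labelled with fluorescein and Texas red; potency is the fitted concentration of half-maximal effect; % of control where 0% means no effect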
# Target sequence (P11308 whole entry, looked up, the tested form may be a part): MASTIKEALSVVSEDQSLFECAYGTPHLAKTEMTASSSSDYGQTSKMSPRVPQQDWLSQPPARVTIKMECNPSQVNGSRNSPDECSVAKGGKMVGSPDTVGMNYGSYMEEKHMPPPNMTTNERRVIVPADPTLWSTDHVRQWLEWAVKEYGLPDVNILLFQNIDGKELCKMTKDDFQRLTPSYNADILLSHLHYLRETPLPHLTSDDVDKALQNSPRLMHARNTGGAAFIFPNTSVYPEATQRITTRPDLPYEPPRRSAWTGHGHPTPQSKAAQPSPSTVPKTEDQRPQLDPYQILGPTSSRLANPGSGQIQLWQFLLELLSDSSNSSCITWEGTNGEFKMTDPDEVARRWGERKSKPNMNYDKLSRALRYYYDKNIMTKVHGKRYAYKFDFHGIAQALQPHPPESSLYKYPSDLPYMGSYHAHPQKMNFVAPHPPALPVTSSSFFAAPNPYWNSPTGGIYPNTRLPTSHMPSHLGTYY
#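 His-tagged ERG Ets domain (1 uM in the protein solution; 300mM KCl, 50mM Tris-HCl, 1mM EDTA, 1mM DTT, pH 7.5) received compound, then a probe mix of 5 nM fluorescein-DNA and 100nM Texas-615-DNA. Fluorescence polarization was read for both dyes.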
# Active calls of the source: *; ? = inconclusive; · = no result given; ! = repeats disagree; [ ] = remark or other dose. Unless noted, calls come from the whole dose curve; as a rule, active = well fitted curve in the direction sought with a large enough effect; inconclusive = small, poorly fitted or top-dose-only effect, or another doubt; inactive = no such curve, though single readings can be large; an effect the other way counts as inactive or inconclusive.
SMILES,Nrf2 block,A549 viability,ALOX12 inh,LDHA block,Nrf2 ARE act,ERG Ets-DNA blk
CC(C)CCO,·,·,2.2%,·,·,·
Cc1ccccc1C1CCCN1S(=O)(=O)c1cccc2nsnc12 (stereo not drawn),·,·,-3.0%,-4.6,·,·
CCC(C)c1ccccc1NC(=O)COC(=O)c1ccc2[nH]c3c(c2c1)CCCC3 (stereo not drawn),20.6µM*,?,-24.6%,-4.1,1.7%[9.22 µM],-0.6%
COc1ccc(Cn2c(SCc3ccc(C(=O)NC4CCCCC4)cc3)nc3cccnc32)cc1,18.4µM*,?,-28.0%,-1.0,4.6%,-0.8%
CN1CCC2(CC1)Oc1ccccc1C1CC(c3ccc(Cl)c(Cl)c3)=NN12 (stereo not drawn),·,·,?,-3.4,·,·
COc1cc(C(=O)N2CCN(c3ncnc4sc(C)c(C)c34)CC2)cc(OC)c1OC,10.3µM*,?,12.3%,-6.1,0.2%,3.6%
CCOc1ccc(C(C)NC(=S)NCc2ccc(Cl)cc2)cc1 (stereo not drawn),?,2.0%,39.8µM*,1.2,-0.6%,5.2%
O=C(NC1CCCCC1)C(c1ccccc1)N1CCC2(CC1)OCCO2 (stereo not drawn),-4.8%,-2.6%,0.0%,-8.1,-0.5%,-0.2%
CN(Cc1ccc2c(c1)OCO2)C(=O)c1nn(-c2ccccc2)c(=O)c2ccccc12,·,·,?,-34.7*,·,·
Cc1cccc(-c2nc(CSCC(=O)N3CCN(Cc4ccc5c(c4)OCO5)CC3)c(C)o2)c1,20.6µM*,1.8%,0.0%,-0.6,0.0%,-2.4%
COc1ccc(N2CCN(C(=O)c3cccc(-n4c(C)nc5cccnc54)c3)CC2)cc1,16.1%,-0.6%,?,0.2,-0.1%,1.8%
CCCCCCCCOS(=O)(=O)O,·,·,2.8%[176 µM],·,·,·
COc1cc(C(=O)N/N=C(\Cc2ncc[nH]2)c2ccccc2)cc(OC)c1OC,14.6µM*,?,6.5%,-6.0,-0.3%,0.8%
CSc1ccc(/C=C/C(=O)c2ccc(S(=O)(=O)NCC(=O)O)cc2)cc1,·,·,?,3.9,·,·
OCCC#Cc1c(-c2ccsc2)sc2ccccc12,6.7%,4.6%,?,-2.7,2.51µM*,3.4%
CCCC(=O)Nc1cc(-c2nc3cc(C)ccc3o2)ccc1C,·,·,?,-9.9,·,·
CC(=O)c1ccc(N2CCN(S(=O)(=O)c3ccc4c(c3)C(Cl)(Cl)C(=O)N4)CC2)cc1,·,·,?,15.8,12.2%,·
CC(C)N1C[C@@H]2C[C@H]1C(=O)N(Cc1ccc(OC(F)(F)F)cc1)c1ccccc1O2,·,·,37.4%[176 µM],·,·,·
Cc1cccc(NC(=S)NCC2(C)CCCC3(C)c4ccc(C(C)C)cc4CCC23)c1 (stereo not drawn),·,·,15.8µM*,10.2,·,·
CNc1ccc(Br)cc(C(=O)/C=C/c2ccc(OC)cc2OC)c1=O,10.9%,-9.7%,?,35.5,?,8.7%
O=C(Nc1nc(-c2ccccc2)cs1)c1ccco1,15.1%,1.2%,0.0%,-2.3,14.1µM*,3.3%
COc1ccccc1OCC(=O)N(Cc1nc(-c2ccccc2)no1)C(C)C,13µM*,-12.0%,-0.2%,4.2,2.2%,11.9%
CN(Cc1ccc(F)cc1)c1ccc2ncc(Nc3ccnc(N4CCOCC4)c3)n2n1,·,·,21.5%[176 µM],·,·,·
CCn1c(CSc2nnc3ccccn23)nc2cc(C(=O)O)ccc21,19.4%,19.1%,?,2.2,0.2%,?
O=C(NC(=S)N1CCOCC1)c1ccccc1Cl,-2.9%,-5.2%,1.26µM*,-4.7,-0.3%,-2.9%
Cc1ccccc1NC(=O)Nc1ccccn1,?,-5.6%,0.1%,2.6,28.6%,-6.1%
COc1ccc(/C=C2\C(=O)ON=C2c2ccccc2)cc1OC,14.3%,5.3%,7.08µM*,-50.1*,5.2%,19.7%
O=C(Nc1cccc(S(=O)(=O)Nc2ccccc2Cl)c1)c1ccc(Cl)nc1,5.17µM*,-15.4%,-21.4%,-0.2,-0.6%,·

# Compound activity (PubChem BioAssay)
